Out of some 5,500 compounds screened, about 2,000 (36%) were called active. Not shown: some 18% with an inconclusive outcome. The list shows a part of the results. Unmarked numbers belong to inactive results. Rule as the data show it: active = normalized growth mostly below about 0.91 (no sharp cut-off); inconclusive = no clear call, values can overlap the other calls; inactive = mostly above about 0.92.
Experiment: chemical genetic growth profiling, strain panel (AID 1159580);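 also: tested at 20 µM; growth read once vehicle control cultures reached saturation at 30 °C; 1 = growth at the plate median or of vehicle wells; lower values mean less growth of the strain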
Conditions: S. cerevisiae deletion strains, growth OD

CCCN1CCc2cccc3c2[C@H]1Cc1ccc(O)c(O)c1-3
normalized growth (locus YAL040C, strain CLN3, hits give low values): 0.955 | normalized growth (locus YCL061C, strain MRC1 (second series), hits give low values): 0.516 (active) | normalized growth (locus YDR363W, strain ESC2, hits give low values): 0.79 (active) | normalized growth (locus YER002W, strain NOP16, hits give low values): 0.975 | normalized growth (locus YGR229C, strain SMI1, hits give low values): 0.186 (active) | normalized growth (locus YMR307W, strain GAS1, hits give low values): 0.481 (active) | normalized growth (locus YNL153C, strain GIM3, hits give low values): 0.534 (active) | normalized growth (locus YNL175C, strain NOP13, hits give low values): 0.96 | normalized growth (locus YNL197C, strain WHI3, hits give low values): 0.985 | normalized growth (locus YNL224C, strain SQS1, hits give low values): 0.996 | normalized growth (locus YOR083W, strain WHI5 (second series), hits give low values): 0.631 (active) | normalized growth (locus YPL055C, strain LGE1, hits give low values): 0.23 (active)

Source: PubChem BioAssay AID1159580 (chemical genetic matrix, 2015)
